Molecules are shown by their SMILES.

The target in the assay is AMP-activated protein kinase, AMPK (Homo sapiens) (UniProt P54646+O43741+P54619+Q9UGJ0+Q9Y478+Q13131+Q9UGI9). The assay can be described thus: AMP-dependent Kinase enzyme assay. An in vitro enzyme assay that detects ADP turnover that is directly proportional to AMPK activity. This uses naive AMPK that is activated during the assay with MK-8722. Type of assay: functional. Set-up: scale not given: direction of the effect not stated beside the values. The settings on record: 30 µM.
Turning to `COc1cccc(CN2CCCC(Nc3cccc(F)c3)C2)c1O` (stereo not given), the Percent Effect was -4%. Under `CS(=O)(=O)Cc1ccc(CNC(=O)c2cccnc2O)cc1` stands 8.18%; under `N#Cc1ccnc(N2CCN(CC(O)c3cccc(F)c3)CC2)c1` (stereo not given), 0.651%; under `CN1C(=O)C[C@@H]2[C@@H]1CCN2S(=O)(=O)Cc1ccccc1`, 4.04%. `Cn1ncc2c1C(COCC1CC1)CN(Cc1ccc(F)cc1)C2` (stereo not given): the Percent Effect was 3.73%. Under `CCC1=N[C@@]2(CC[C@@H]3CN(C(=O)NCC(C)C)C[C@@H]32)C(=O)N1CC(C)C` stands 0.0094%; under `CC(O)CN1CCN(C(=O)c2cnn(-c3ccccc3F)c2)CC1` (stereo not given), -6.53%. Take `O=C(CCc1nccs1)N1CCN(c2ccc(Br)cn2)CC1`: the Percent Effect turned out to be 14.3%.

Take `Cc1cc(CN2CC[C@H]3C(=O)N(c4ccccc4)CCO[C@H]3C2)no1`: the Percent Effect was determined as 1.48%. Under `Cn1cc(-c2csc(N3CCN(C(=O)OC(C)(C)C)CC3)n2)cn1` stands -13.6%.

Turning to `Cc1noc(C(C)C)c1C(=O)NCc1cccc(N(C)C)c1`, the Percent Effect is -6.12%. The value for `Cc1ccc(N2CCCc3sc(C(=O)NCc4cccnc4)nc32)nn1` was -0.787%; that for `Cc1nc2ccccc2nc1CN1CCCC1Cn1cncn1` (stereo not given) was -4.59%. On to `CC(C)C(=O)N1CCN(C(=O)CCc2nnc(-c3ccccc3)o2)CC1`, for which the Percent Effect is -0.0997%. Under `Cn1cnnc1C1CCCN(C(=O)NCc2ccc3c(c2)OCO3)C1` (stereo not given) stands -2.19%.

As to `CCn1cc(NC(=O)NCC2(N3CCOCC3)CCSC2)cn1` (stereo not given), the Percent Effect was 2.58%. Under `CS(=O)(=O)NC1CCN(C(=O)NCCNc2ccccn2)CC1` stands 0.725%; under `Cc1cccc(-n2ncc(C(=O)N3CCn4c(C)nnc4C3)c2C)c1`, 0.162%. The value for `O=C(c1cscn1)N1CCC[C@]2(C[C@H](OCC3CC3)CO2)C1` was 6.38%; that for `N#Cc1cccnc1NCc1cccnc1N1CCC(C(N)=O)CC1` was -4.32%. Under `c1cnc(NCc2noc3c2CN(CCN2CCCC2)CC3)nc1` stands -2.08%; under `NC(=O)C1CCN(c2nc3nccc(-c4ccccc4)c3c(=O)[nH]2)CC1`, -6.46%; under `Cc1cc(NC(=O)NCc2ccccn2)n(C)n1`, 3.11%. As for `Fc1ccc(CN2CCC(c3nccnc3-n3ccnc3)CC2)cc1`, the Percent Effect came to 8.26%. Turning to `O=C(c1ccc(-n2cccn2)nc1)N1CCCN(c2cccnn2)CC1`, the Percent Effect amounted to 6.8%. The value for `CCN(CC)c1ccc(C(=O)NCc2cccnc2-n2cncn2)cn1` was -12.6%; that for `CCCNC(=O)CCNC(=O)Cc1nc(-c2ccco2)oc1C` was -1.47%; that for `CN1CCCC(CNC(=O)N2CCN(Cc3ccon3)CC2)C1` (stereo not given) was -3.4%. Under `Cc1nc(C(C)(C)NC(=O)Nc2ccccc2)no1` stands 2.23%; under `CSCc1cccc(S(=O)(=O)NCCCN2CCOCC2)c1`, 1.35%; under `CN(Cc1ccsc1)C(=O)Nc1cccnc1N1CCCC1`, -31.4%. The value for `CC(C)n1c(C2CCCN(Cc3ccnn3C)C2)nc2ccccc21` (stereo not given) was 6.84%; that for `Cc1cc(CC(=O)N2CCCC2c2nc(C(C)C)no2)on1` (stereo not given) was -13.1%; that for `COc1cccc(CNc2nc(O)cc(C3CC(=O)N(C)C3)n2)c1` (stereo not given) was 4.37%. For the compound `CC(=O)N1CCn2cc(CNC(=O)c3cccn3C)nc2C1`, the Percent Effect amounted to 8.17%. `O=C1CC(c2ccccc2)C2(CCN(CC3CC3)CC2)N1` (stereo not given): the Percent Effect is 3.12%. The value for `CNC(=O)CSc1nc2c(cnn2Cc2ccc(F)cc2)c(=O)[nH]1` was 8.78%. Take `Cc1nc(C(=O)N2CCC(Nc3cccnn3)CC2)cs1`: the Percent Effect is -12.2%. For `COc1cccc(OCc2cc(C(=O)NC[C@H]3CCCN3)n[nH]2)c1`, the Percent Effect was -5.03%. Under `Cc1ccc(CN2CCc3ncnc(C4CCOC4)c3CC2)s1` (stereo not given) stands 1.52%.
